This passage reports growth results from PubChem BioAssay (NCI).

About 83,000 compounds went through this panel and 20% of them were active in at least one assay; those are over-represented in the sample as a whole.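 Assay: single dose, 48 h. Readout: percent growth (0 = no net growth; negative = cell death). Active: <10.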 A number with no mark means an inactive call. The source made the active and inactive calls.

Among the test systems are SK-MEL-2 melanoma; EKVX NSCLC; SN12C renal; UO-31 renal; TK-10 renal; ACHN renal; CAKI-1 renal; A498 renal; CCRF-CEM leukemia; MOLT-4 leukemia; SR leukemia; RPMI-8226 leukemia; OVCAR-8 ovarian; OVCAR-5 ovarian; OVCAR-4 ovarian; SK-OV-3 ovarian; IGROV1 ovarian; OVCAR-3 ovarian; HS 578T breast; NCI/ADR-RES ovarian.
Holding throughout (assay): NCI-60 one-dose screen, 48 h (100 = growth as untreated, 0 = no growth, -100 = all killed)
Holding throughout (settings): 10 µM unless noted

Take `O=C(OCc1ccc2c(Br)cc(Br)c(O)c2n1)N1CCN(C(=O)c2cc3ccccc3[nH]2)CC1`: the growth is 44.8% with SK-MEL-2 melanoma; 29.9% with EKVX NSCLC; 31.3% with SN12C renal; 12.8% with UO-31 renal; 47.5% in the experiment with TK-10 renal; 14.4% in the experiment with ACHN renal. The growth was 23% in the experiment with CAKI-1 renal; 20.3% with A498 renal; 21.2% with CCRF-CEM leukemia; 35.5% with MOLT-4 leukemia; 31.3% in the experiment with SR leukemia; 34.3% with RPMI-8226 leukemia. Further, the growth is 25.5% in the experiment with OVCAR-8 ovarian; 54.3% in the experiment on OVCAR-5 ovarian; 26% in the experiment with OVCAR-4 ovarian; 40.1% in the experiment on SK-OV-3 ovarian; 31.5% in the experiment with IGROV1 ovarian; 31.3% in the experiment on OVCAR-3 ovarian. For the same molecule, the growth with HS 578T breast is 48.2%; with NCI/ADR-RES ovarian, 7.07% (active).

For the molecule `C=CCNc1ccc2c3c(cccc13)C(=O)N(CC=C)C2=O`, the growth with SK-MEL-2 melanoma was 116%; in the experiment with EKVX NSCLC, 99.2%; in the experiment on SN12C renal, 97.6%; with UO-31 renal, 71.5%; with TK-10 renal, 97.3%; in the experiment on ACHN renal, 84.3%. Moreover, the growth was 72.9% with CAKI-1 renal; 89.7% in the experiment on A498 renal; 83% in the experiment with CCRF-CEM leukemia; 93.8% with MOLT-4 leukemia; 74.8% with SR leukemia; 95.2% with RPMI-8226 leukemia. Moreover, the growth was 96.3% with OVCAR-8 ovarian; 92% in the experiment with OVCAR-5 ovarian; 110% with OVCAR-4 ovarian; 103% with SK-OV-3 ovarian; 88.7% with IGROV1 ovarian; 107% in the experiment on OVCAR-3 ovarian. The figures for the growth with HS 578T breast and in the experiment with NCI/ADR-RES ovarian were 91.6% and 92.8%, respectively.

Regarding `O=[N+]([O-])c1ccc(Oc2cccc3c(Oc4ccc([N+](=O)[O-])cc4[N+](=O)[O-])cccc23)c([N+](=O)[O-])c1`, the growth with SK-MEL-2 melanoma is 90.4%; in the experiment with EKVX NSCLC, 77.7%; with SN12C renal it was 74.8%; in the experiment with UO-31 renal, 72.8%; in the experiment with TK-10 renal it was 119%; in the experiment with ACHN renal, 93.4%. In addition, the growth in the experiment on CAKI-1 renal is 89.2%; with A498 renal, 108%; with CCRF-CEM leukemia, 95.7%; in the experiment with MOLT-4 leukemia, 102%; with SR leukemia, 77.5%; in the experiment with RPMI-8226 leukemia, 95.6%. Moreover, the growth in the experiment on OVCAR-8 ovarian was 77.7%; in the experiment on OVCAR-5 ovarian, 109%; with OVCAR-4 ovarian, 87.8%; with SK-OV-3 ovarian it was 83.1%; in the experiment on IGROV1 ovarian, 79.6%; in the experiment on OVCAR-3 ovarian it was 95.2%. The figures for the growth with HS 578T breast and in the experiment with NCI/ADR-RES ovarian were 88.1% and 79.9%, respectively.

As to `O=C(Nc1ncc(Cc2ccccc2)s1)c1cc(-c2ccccc2)nc2ccccc12`, the growth in the experiment on SK-MEL-2 melanoma is 105%; in the experiment with EKVX NSCLC, 98.1%; in the experiment on SN12C renal it was 104%; with UO-31 renal, 78.7%; in the experiment with TK-10 renal, 98.1%; in the experiment on ACHN renal it was 99.4%. The growth in the experiment with CAKI-1 renal is 93.7%; in the experiment with A498 renal it was 103%; in the experiment with CCRF-CEM leukemia, 95.4%; with MOLT-4 leukemia, 95.6%; in the experiment on SR leukemia, 105%; with RPMI-8226 leukemia, 95.7%. The growth was 98.4% in the experiment on OVCAR-8 ovarian; 98.6% in the experiment with OVCAR-5 ovarian; 108% in the experiment on OVCAR-4 ovarian; 96.7% in the experiment on SK-OV-3 ovarian; 87.3% with IGROV1 ovarian; 104% with OVCAR-3 ovarian. Moreover, the growth with HS 578T breast is 92.6%; in the experiment with NCI/ADR-RES ovarian, 87.8%.

`CN1C(=O)N(C)C2C1NN=c1s/c(=C\c3ccccc3F)c(=O)n12` (stereo not given): the growth was 42.5% in the experiment with SK-MEL-2 melanoma; 48.3% in the experiment with EKVX NSCLC; 26% in the experiment on SN12C renal; 42.6% in the experiment with UO-31 renal; 63.1% in the experiment on TK-10 renal; 36.8% in the experiment on ACHN renal. Further, the growth in the experiment with CAKI-1 renal was 31.4%; in the experiment with A498 renal, 1.45% (active); in the experiment with CCRF-CEM leukemia, 11%; in the experiment with MOLT-4 leukemia it was 15.8%; with SR leukemia it was 18.2%; with RPMI-8226 leukemia, 20.7%. The growth was 10.1% in the experiment on OVCAR-8 ovarian; 25.6% in the experiment with OVCAR-5 ovarian; 49% in the experiment with OVCAR-4 ovarian; 33.8% in the experiment on SK-OV-3 ovarian; 20.8% in the experiment on IGROV1 ovarian; -3.72% (active) with OVCAR-3 ovarian. Besides, the growth was 7.57% (active) in the experiment with HS 578T breast and -13.1% (active) in the experiment with NCI/ADR-RES ovarian.

For `CN1CCN(Cc2ccc(NC(=O)c3cncc(C#Cc4c(N)ncc5c(F)cccc45)c3)cc2C(F)(F)F)CC1`, the growth was -65.4% (active) with SK-MEL-2 melanoma; 10.6% in the experiment on EKVX NSCLC; -92.6% (active) with SN12C renal; -86.2% (active) in the experiment with UO-31 renal; -95.1% (active) in the experiment with TK-10 renal; -79% (active) with ACHN renal. For the same molecule, the growth in the experiment on CAKI-1 renal was -70.4% (active); in the experiment on A498 renal it was -1.72% (active); in the experiment with CCRF-CEM leukemia it was -39.8% (active); in the experiment on MOLT-4 leukemia, -72.4% (active); in the experiment on SR leukemia it was -49% (active); in the experiment on RPMI-8226 leukemia, -26.5% (active). Also, the growth is -72.8% (active) in the experiment on OVCAR-8 ovarian; -33.3% (active) in the experiment on OVCAR-5 ovarian; -59.1% (active) with OVCAR-4 ovarian; 2.69% (active) with SK-OV-3 ovarian; -69.4% (active) in the experiment on IGROV1 ovarian; -84.8% (active) with OVCAR-3 ovarian. In addition, the growth in the experiment on HS 578T breast was -25.8% (active); in the experiment on NCI/ADR-RES ovarian it was -45.1% (active).

As to `COc1ccc(-c2cc(-c3ccc(N(C)C)cc3)nc(NC(=O)c3cccnc3)n2)cc1`, the growth in the experiment on SK-MEL-2 melanoma was 111%; in the experiment with EKVX NSCLC it was 96.6%; in the experiment on SN12C renal it was 97.5%; with UO-31 renal, 80.6%; with TK-10 renal, 117%; in the experiment with ACHN renal it was 95.6%. The growth in the experiment on CAKI-1 renal was 92.6%; with A498 renal, 109%; with CCRF-CEM leukemia it was 104%; with MOLT-4 leukemia, 98%; with SR leukemia, 86.4%; in the experiment with RPMI-8226 leukemia, 95.3%. The growth in the experiment with OVCAR-8 ovarian was 99.3%; in the experiment with OVCAR-5 ovarian, 105%; in the experiment on OVCAR-4 ovarian it was 103%; in the experiment with SK-OV-3 ovarian it was 103%; in the experiment with IGROV1 ovarian, 102%; in the experiment on OVCAR-3 ovarian, 106%. The values for the growth in the experiment on HS 578T breast and in the experiment on NCI/ADR-RES ovarian were 104% and 102%, respectively.

Consider `O=C(Nc1ccc(Oc2cccc(F)c2)c(Cl)c1)c1cnccn1`, for which the growth is 37.7% in the experiment on SK-MEL-2 melanoma; 51.3% in the experiment on EKVX NSCLC; 45.6% in the experiment on SN12C renal; 43.4% in the experiment with UO-31 renal; 59.5% in the experiment on TK-10 renal; 37.7% in the experiment with ACHN renal. For the same molecule, the growth was 25.2% in the experiment on CAKI-1 renal; 69.4% in the experiment with A498 renal; 18.4% in the experiment on CCRF-CEM leukemia; 41.2% in the experiment on MOLT-4 leukemia; 20.8% in the experiment with SR leukemia; 18% with RPMI-8226 leukemia. Moreover, the growth with OVCAR-8 ovarian was 37.5%; in the experiment with OVCAR-5 ovarian, 56.6%; in the experiment with OVCAR-4 ovarian, 44.5%; with SK-OV-3 ovarian it was 86%; in the experiment with IGROV1 ovarian, 40.5%; in the experiment with OVCAR-3 ovarian, -17.8% (active). Further, the values for the growth in the experiment on HS 578T breast and with NCI/ADR-RES ovarian were 27.8% and 9.06% (active), respectively.
